Experimental data taken from PubChem BioAssay AID2314 (National Center for Advancing Translational Sciences (NCATS), 2010).
Several values for one entry are separate records, joined by “and”; a condition that tells them apart may be missing. Equal entries are not always repeated. The whole screen tested about 300,000 compounds, of which about 37,000 (12%) were called active. Rule as the data show it: active = max response mostly above about 13% (no sharp cut-off); inactive = mostly below about 14%. For the sample, actives were picked, then their nearest neighbours and some compounds at random.

Assay: Cycloheximide Counterscreen for Small Molecule Inhibitors of Shiga Toxin; also: read at 38.3 µM for the half of the compounds with a filed dose; 0% is about no effect
Settings: cell reporter, cycloheximide protein synthesis inhibition counterscreen; stronger effect = higher value
With `O=C(CN(C(=O)c1csnn1)c1cccc(Cl)c1)NC1CCCC1` the max response was 4.33% (inactive). With `COc1cc2ccccc2cc1C(=O)Nc1ccccc1C` the max response was 29.7% (active). For `Clc1c(OCCCn2ccnc2)ccc2ccccc12`, the max response was 20.6% (active). In the case of `COc1cccc(NC(=O)CN(C)C(=O)c2ccccc2CCc2ccccc2)c1`, the max response is reported as -2.98% (inactive). With `O=C(NC1CCCC1)C1CC(=O)N(c2ccc(F)cc2)C1` (stereo not drawn) the max response was -4.78% (inactive). For `CCOc1cc(NC(=O)c2ccccn2)c(OCC)cc1NC(=O)c1ccc(OC)cc1`, the max response was -3.64% (inactive). With `CCOC(=O)C(C)n1cnc2scc(-c3ccc(C)c(C)c3)c2c1=O` (stereo not drawn) the max response was -0.876% (inactive). In the case of `O=C(N/N=C/c1coc2ccccc2c1=O)c1cc2ccccc2o1`, the max response is reported as 13.8% (inactive). In the case of `Cc1cc(OCCCN2CCN(Cc3ccccc3)CC2)ccc1[N+](=O)[O-]`, the max response is reported as 2.14% (inactive). In the case of `Cc1cc(C)cc(NC(=O)CN2C(=O)c3ccccc3C2=O)c1`, the max response is reported as -2.91% (inactive). For `Cc1ccc(-n2c(-c3ccc(Cl)cc3)n[nH]c2=S)cc1`, the max response was -1.99% (inactive). For `CN(C)S(=O)(=O)c1ccc(NC(=O)COC(=O)c2n[nH]c3ccccc23)cc1`, the max response was -0.614% (inactive). For `COc1ccc(C)cc1Nc1n[n+](-c2ccccc2)c(-c2cccc(Cl)c2Cl)s1`, the max response was -1.46% (inactive). With `COc1ccc(C(=O)NCC(=O)N/N=C/c2ccc([N+](=O)[O-])o2)cc1OC` the max response was 8.64% (inactive). For `O=C(NCc1ccccc1Cl)C1CCN(c2ncnc3c2nc2n3CCCCC2)CC1`, the max response was 17% (inactive). With `CCOC(=O)c1cnc(Nc2nc3ccccc3o2)nc1CSC(=S)N1CCCCC1` the max response was 10.5% (inactive). In the case of `N=C(N)SCc1cccc2ccccc12`, the max response is reported as -4.81% (inactive). In the case of `Cc1cs/c(=N\N=C\c2ccc(O)cc2)n1Cc1ccco1`, the max response is reported as 21.5% (active). With `CCOC(=O)c1sc(NC(=O)CSc2nc(C)cc(C(F)(F)F)n2)c(C#N)c1C` the max response was 1.11% (inactive). In the case of `CN1CCN(Cc2nc3cc(NC(=O)COc4ccc([N+](=O)[O-])cc4)ccc3n2C)CC1`, the max response is reported as -3.77% (inactive). For `CS(=O)(=O)N(Cc1ccccc1)c1ccc(C(=O)NN=C2CCCCCC2)cc1`, the max response was 0.492% (inactive). In the case of `CCOc1ncccc1C(=O)OCc1cn2cc(Cl)ccc2n1`, the max response is reported as 9.62% (inactive). In the case of `O=C(CN1CCOCC1)Nc1ccc(NC(=O)CN2CCOCC2)c(Cl)c1`, the max response is reported as -4.13% (inactive). For `CC(C)CNC(=O)C(=O)NCC(c1ccc2c(c1)OCO2)N1CCOCC1` (stereo not drawn), the max response was -4.38% (inactive). For `N#CC(C#N)=CN=c1ccn(Cc2ccc(Cl)cc2Cl)cc1`, the max response was -0.809% (inactive). In the case of `Cc1c(C(=O)NC(C)C2CC3CCC2C3)cccc1[N+](=O)[O-]` (stereo not drawn), the max response is reported as -3.79% (inactive). With `O=C(COc1ccc(S(=O)(=O)N2CCCCC2)cc1)NCc1ccccn1` the max response was 0.485% (inactive). In the case of `CCC(C(=O)Nc1ccc2c(c1)OCCO2)c1ccccc1` (stereo not drawn), the max response is reported as 19.2% (active). In the case of `COc1ccc(N/N=C2/CCCCC2=O)cc1`, the max response is reported as 29.4% (inactive). For `Cc1ccc(C(=O)Nc2ccc(NC(=O)c3cccs3)cc2)c(C)c1`, the max response was 3.31% (inactive). For `Cc1ccc(C2Nc3cccc4cccc(c34)N2)cc1`, the max response was 2.47% (inactive). For `O=C(CCC(=O)N/N=C/c1ccc(Br)o1)N/N=C/c1ccc(Br)o1`, the max response was -1.8% (inactive). With `O=[N+]([O-])c1cccc(S(=O)(=O)NCc2ccccn2)c1` the max response was -2.36% (inactive). For `Cc1onc(-c2ccccc2Cl)c1C(=O)NCCn1ccc2ccccc21`, the max response was -2.37% (inactive). For `O=C(Cn1ccc2cc(S(=O)(=O)N3CCCC3)ccc21)NCc1ccccc1`, the max response was 12.1% (inactive). In the case of `Cc1cnc(NC(=O)CSc2nnc(-c3ccc(Cl)cc3Cl)n2N)s1`, the max response is reported as 24.6% (active). In the case of `N/C(=N\OC(=O)Nc1ccc(Cl)c(Cl)c1)c1ncc(C(F)(F)F)cc1Cl`, the max response is reported as -4.62% (inactive). For `N#C/C(=C1/CCCN1)c1ccccn1`, the max response was -2.58% (inactive). With `COc1ccc(N2CCN(C(=O)CCc3nc(-c4ccc(C)cc4)no3)CC2)cc1` the max response was -3.69% (inactive). In the case of `CCOc1cc(/C=C2\SC(N3CCCC(C)C3)=NC2=O)ccc1O` (stereo not drawn), the max response is reported as 36.5% (active). With `CCc1cc2c(N3CCN(c4nnc(CC)s4)CC3)ncnc2s1` the max response was -4.57% (inactive). With `Cc1c(NC(=O)Nc2ccccc2)cccc1[N+](=O)[O-]` the max response was -0.54% (inactive). With `Cc1ccccc1Nc1nc(N)nc(CSc2nnc3ccccn23)n1` the max response was 13.9% (active). For `Cc1nc(SCc2ccc(F)cc2)c([N+](=O)[O-])[nH]1`, the max response was 12.6% (active). In the case of `Cc1cn(C2OC[C@@H](O)[C@@H]2CO)c(=O)[nH]c1=O` (stereo partly drawn), the max response is reported as -1.7% (inactive). With `COc1ccc(/C=C/c2noc(-c3ccccc3OC(C)=O)n2)cc1` the max response was 19% (active). With `O=C(CCC(=O)n1ncc2ccccc21)NCc1ccccc1Cl` the max response was -1.42% (inactive). For `C#CCOc1ccc(/C=C2/C(=O)ON=C2C)cc1OCC`, the max response was 3.92% (inactive). With `Cc1cc(SCC(=O)NCCN2C(=O)CSC2=O)nc2ccccc12` the max response was 0.645% (inactive). For `Cc1nn(C)cc1/C=C1\CCC/C(=C\c2cn(C)nc2C)C1=O`, the max response was 18.2% (active). For `CCOc1ccc(NS(=O)(=O)c2cc(C)c(C)cc2C)cc1`, the max response was 0.868% (inactive). In the case of `CC(=O)NC(Cc1c[nH]c2ccccc12)C(=O)NCCc1ccccc1` (stereo not drawn), the max response is reported as -4.02% (inactive). For `COc1cccc(CNC(=O)Cc2csc(Nc3nc(=S)[nH]c4ccccc34)n2)c1`, the max response was 10.3% (inactive). In the case of `Cc1cc(C)c2nc(NC(=O)C3CCCO3)sc2c1` (stereo not drawn), the max response is reported as 44.3% (active). For `COc1ccc(OC(C)C(=O)NCCc2nc3ccccc3[nH]2)cc1` (stereo not drawn), the max response was -2.98% (inactive). In the case of `CCCNCc1cc(OCC)c(OCC(=O)Nc2ccccc2)cc1Br`, the max response is reported as -0.891% (inactive). With `COCCN1C(=O)C(=O)/C(=C(/O)c2ccc(S(=O)(=O)N3CCOCC3)cc2)C1c1ccc(OC)c(OC)c1` (stereo not drawn) the max response was -0.449% (inactive). With `COc1ccccc1CCCNC(=O)C1CCC(=O)N(CCN2CCOCC2)C1` (stereo not drawn) the max response was -2.68% (inactive). In the case of `CCOC(=O)C1CCN(C(=O)C2CCCN(S(=O)(=O)c3ccc(OC)c(Cl)c3)C2)CC1` (stereo not drawn), the max response is reported as -4.35% (inactive). With `COc1ccc(Cc2cc(-c3ccc(F)cc3)n[nH]c2=O)cc1` the max response was 16.2% (active). In the case of `COc1ccccc1NC1=NC(c2ccc(Cl)cc2)N=C(N)N1` (stereo not drawn), the max response is reported as 2.63% (inactive). For `O=C(Nc1ccc2c(c1)OCCO2)c1ccoc1`, the max response was 35.3% (active). In the case of `OCCC(O)CO` (stereo not drawn), the max response is reported as -4.13% (inactive) and -5.85% (inactive) and -2.71% (inactive). For `CCCOC(=O)C1=C(C)NC2=C(C(=O)C(C(=O)OC)C(C)C2)C1c1ccc(N(C)C)cc1` (stereo not drawn), the max response was 12.3% (inactive). With `Cc1cc(SCc2c(F)cccc2Cl)nc(=O)[nH]1` the max response was 6.03% (inactive). For `CCc1nnc(NC(=O)CSc2nnnn2-c2cccc(C(C)=O)c2)s1`, the max response was -0.713% (inactive). For `N#Cc1c(-c2ccccc2)nc(SCc2cccc(C(F)(F)F)c2)[nH]c1=O`, the max response was 4.14% (inactive). With `CCN(CC)Cc1cc(C(C)=O)ccc1O` the max response was -3.77% (inactive). For `COc1ccc(C(=O)NCCCN2CCOCC2)cc1Br`, the max response was 0.527% (inactive). For `Cc1cc(NC(=O)c2cc(-c3cccs3)on2)nn1Cc1ccc(Cl)cc1`, the max response was 9.8% (inactive). In the case of `COc1cc(C(=O)NCc2nnc(SCC(=O)c3ccc(Cl)cc3)o2)cc(OC)c1OC`, the max response is reported as 2.18% (inactive). In the case of `COc1ccc(OC)c(S(=O)(=O)N2CCCC(C(=O)NCCc3ccccc3)C2)c1` (stereo not drawn), the max response is reported as 8.7% (inactive). For `COc1ccc([C@H]2[C@H](C(C)=O)N3N=Cc4ccccc4C3C23C(=O)OC(C)(C)OC3=O)cc1` (stereo partly drawn), the max response was 12.2% (inactive). With `O=C(Nc1ccc(F)cc1)C1CCN(C(=O)c2ccc([N+](=O)[O-])cc2)CC1` the max response was 3.26% (inactive). For `Cc1cccc(N2CCN(S(=O)(=O)c3ccc4[nH]c(=O)c(=O)[nH]c4c3)CC2C)c1` (stereo not drawn), the max response was -2.14% (inactive). In the case of `CCn1c(CNc2ccc(OC)cc2)nnc1SCC(=O)c1ccc(OC)cc1`, the max response is reported as 25.8% (active). In the case of `Cc1ccc(Oc2ccc(N)cc2)cc1`, the max response is reported as 14.2% (active). With `Cc1nc(CNS(=O)(=O)c2cccnc2)cs1` the max response was -2.9% (inactive). For `Nc1ccc2nn(-c3ccc(Cl)cc3)nc2c1`, the max response was 39.4% (active). With `CC(=O)c1ccc(OC(=O)N2CCOCC2)cc1` the max response was 11.8% (inactive). In the case of `O=C(NCCSc1ccccc1)c1ccco1`, the max response is reported as 81.7% (active). In the case of `O=[N+]([O-])c1ccc(N=Cc2c(O)ccc3ccccc23)cc1`, the max response is reported as -1.91% (inactive). With `O=S(=O)(Nc1ccc2[nH]ncc2c1)c1ccccc1Cl` the max response was -3.76% (inactive). With `O=C(CN1CCCCCC1)Nc1c(Cl)cc(Cl)cc1Cl` the max response was 21.3% (active). In the case of `Cc1nc2ccc(C(=O)N3CCN(c4ccccc4)CC3)cc2s1`, the max response is reported as -1.5% (inactive). For `Cc1cc(C)nc(NC(=O)Nc2ccccc2C(F)(F)F)n1`, the max response was 25.8% (active). With `Cc1ccc(C(=O)c2c(NC(=O)c3ccncc3)sc3c2CCCC3)cc1` the max response was -4.15% (inactive). With `O=C(O)C1CC=CCC1C(=O)NCCc1ccccc1` (stereo not drawn) the max response was -2.55% (inactive). For `Cc1cc(C)c(C2C3=C(Nc4c2c(C)nn4-c2ccccn2)c2ccccc2C3=O)c(C)c1` (stereo not drawn), the max response was -1.26% (inactive). With `COc1ccc(Cl)cc1NC(=O)NCC1CCN(Cc2ccccc2F)CC1` the max response was -0.34% (inactive). For `CCN(CC)C(=O)c1sc2nc(-c3ccccc3)ccc2c1N`, the max response was 63.5% (active). In the case of `Oc1ccccc1N1CCN(C(=S)NCc2ccccc2)CC1`, the max response is reported as 31.8% (active). With `Cc1cc(=O)oc2cc(OC(C)C(=O)NCCc3ccc(S(N)(=O)=O)cc3)ccc12` (stereo not drawn) the max response was -2.25% (inactive). For `O=C1N/C(=C/c2cccs2)C(=O)N1Cc1ccc(F)cc1`, the max response was -5.73% (inactive). For `COc1cc(NC(=O)CN2C(=O)NC(C)(c3ccc(OC(F)F)cc3)C2=O)cc(OC)c1OC` (stereo not drawn), the max response was -2.19% (inactive). In the case of `CCn1c(NC(=O)c2nn(C)cc2Br)nc2ccccc21`, the max response is reported as -2.42% (inactive). For `O=C1c2ccccc2C(=O)N1CCc1nn[nH]n1`, the max response was -3.78% (inactive). For `Cc1cc(NC(=O)CSCc2ccccc2C)no1`, the max response was 12.4% (inactive).
